In PubChem BioAssay:
Calls of active or inactive are those of the source.

Columns and labels:
[1] = test system: Plasmodium falciparum Sir2 (PF13_0152, Sir2A); assay: pfSir2 binders on small-molecule microarrays, primary screen, biochemical, small-molecule microarray, 635 nm fluorescence (AID 1098); conditions: small-molecule microarray binding, fluorescence 635 nm; higher = more signal;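 note: score merges spot fluorescence intensity with its signal-to-noise ratio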
[2] = small-molecule microarray binders of probe aDKK1, primary screen, biochemical, biotinylated probe, 635/667 nm fluorescence (AID 1099); conditions: higher = more signal;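 note: score merges 667nm spot fluorescence with signal to noise across triplicate slides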
[3] = small-molecule microarray binders of probe aCHRDL2, primary screen, biochemical, biotinylated probe, 635/667 nm fluorescence (AID 1100); conditions: higher = more signal
[4] = splicing luciferase reporter signal modulators, primary screen, spliceosome inhibition project, cell-based, HEK293, splice +/- reporter (AID 1101); conditions: luminescence, 24 h, higher = more signal, called active from +8 up or from −8 down;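 note: HEK293 cells carrying a splicing-competent luciferase reporter gene; test concentration not given here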
[5] = biological target: Fibroblast growth factor 10 (Homo sapiens) (UniProt O15520); assay: FGF10 binders on small-molecule microarrays, primary screen, biochemical, small-molecule microarray, 635 nm fluorescence (AID 1102); conditions: FGF10 binding, fluorescence 635 nm, higher = more signal
Chain of Fibroblast growth factor 10 (Homo sapiens) (O15520 whole entry, looked up): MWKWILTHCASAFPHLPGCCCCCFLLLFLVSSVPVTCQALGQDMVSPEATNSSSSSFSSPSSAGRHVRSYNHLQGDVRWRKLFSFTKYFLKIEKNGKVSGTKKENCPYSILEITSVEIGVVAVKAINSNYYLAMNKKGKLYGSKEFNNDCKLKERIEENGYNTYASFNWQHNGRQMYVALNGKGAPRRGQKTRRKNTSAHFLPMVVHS

[6] = test system: glycogen synthase kinase-3 (GSK3A per assay name; protocol says GSK3B); assay: GSK3 binders on small-molecule microarrays, primary screen, biochemical, small-molecule microarray, 635 nm fluorescence, GSK3A (AID 1103); conditions: small-molecule microarray binding, fluorescence 635 nm; higher = more signal; note: the record names both GSK3A and GSK3B
[7] = biological target: Epidermal growth factor receptor (Homo sapiens) (UniProt P00533); assay: EGFR binders on small-molecule microarrays, primary screen, biochemical, small-molecule microarray, 635 nm fluorescence (AID 1104); conditions: EGFR binding, higher = more signal;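 note: score merges 667 nm emission intensity with spot signal to noise over triplicate slides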
Chain of Epidermal growth factor receptor (Homo sapiens) (P00533 whole entry, looked up): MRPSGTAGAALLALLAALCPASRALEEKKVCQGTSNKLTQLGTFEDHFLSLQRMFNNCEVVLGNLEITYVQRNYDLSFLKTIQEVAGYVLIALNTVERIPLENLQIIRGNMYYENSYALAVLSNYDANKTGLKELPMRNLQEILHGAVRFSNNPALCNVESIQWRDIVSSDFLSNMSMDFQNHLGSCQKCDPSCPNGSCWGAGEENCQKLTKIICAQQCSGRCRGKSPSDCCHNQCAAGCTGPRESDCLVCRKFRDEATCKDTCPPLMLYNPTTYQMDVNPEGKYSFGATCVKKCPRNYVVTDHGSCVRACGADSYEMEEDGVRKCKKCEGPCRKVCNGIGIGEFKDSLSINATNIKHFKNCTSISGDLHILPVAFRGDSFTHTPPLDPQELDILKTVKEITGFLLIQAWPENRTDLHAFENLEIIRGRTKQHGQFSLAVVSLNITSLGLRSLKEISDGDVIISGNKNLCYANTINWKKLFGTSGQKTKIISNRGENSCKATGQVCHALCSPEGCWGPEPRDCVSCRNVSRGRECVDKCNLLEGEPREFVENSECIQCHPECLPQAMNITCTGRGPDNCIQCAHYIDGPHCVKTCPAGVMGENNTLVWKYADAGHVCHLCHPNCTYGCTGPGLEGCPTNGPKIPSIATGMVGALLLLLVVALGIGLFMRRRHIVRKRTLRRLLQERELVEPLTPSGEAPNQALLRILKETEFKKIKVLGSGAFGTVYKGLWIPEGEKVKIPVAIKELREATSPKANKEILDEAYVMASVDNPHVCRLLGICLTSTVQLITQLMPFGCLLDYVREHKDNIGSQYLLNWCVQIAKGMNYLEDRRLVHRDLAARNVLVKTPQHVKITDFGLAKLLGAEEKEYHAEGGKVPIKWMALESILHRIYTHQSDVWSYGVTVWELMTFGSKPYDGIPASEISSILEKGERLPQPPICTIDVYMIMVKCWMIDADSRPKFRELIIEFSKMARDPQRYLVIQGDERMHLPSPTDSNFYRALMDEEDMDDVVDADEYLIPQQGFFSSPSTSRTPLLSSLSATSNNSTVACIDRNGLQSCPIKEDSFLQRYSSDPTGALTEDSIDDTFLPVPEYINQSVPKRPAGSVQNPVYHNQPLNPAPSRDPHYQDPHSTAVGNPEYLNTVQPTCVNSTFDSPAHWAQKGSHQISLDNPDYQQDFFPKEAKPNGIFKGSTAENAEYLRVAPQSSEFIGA

[8] = biological target: Follistatin-related protein 3 (Homo sapiens) (UniProt O95633); assay: FSTL3 binders on small-molecule microarrays, primary screen, biochemical, small-molecule microarray, 635 nm fluorescence (AID 1105); conditions: FSTL3 binding, higher = more signal;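 note: score merges emission near 667 nm and signal to noise per printed spot across three slides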
Chain of Follistatin-related protein 3 (Homo sapiens) (O95633 whole entry, looked up): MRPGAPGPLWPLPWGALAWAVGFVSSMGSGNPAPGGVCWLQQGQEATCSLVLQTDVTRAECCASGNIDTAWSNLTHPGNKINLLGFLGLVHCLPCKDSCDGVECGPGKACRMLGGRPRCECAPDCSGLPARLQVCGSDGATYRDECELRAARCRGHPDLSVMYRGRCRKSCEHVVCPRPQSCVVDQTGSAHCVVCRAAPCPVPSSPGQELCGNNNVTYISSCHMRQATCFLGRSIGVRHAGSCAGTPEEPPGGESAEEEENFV

[9] = biological target: Dickkopf-related protein 1 (Homo sapiens) (UniProt O94907); assay: DKK1 binders on small-molecule microarrays, primary screen, biochemical, small-molecule microarray, 635 nm fluorescence scan (AID 1106); conditions: DKK1 binding, higher = more signal;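 note: score merges emission near 667 nm with signal to noise over three replicate slides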
Chain of Dickkopf-related protein 1 (Homo sapiens) (O94907 whole entry, looked up): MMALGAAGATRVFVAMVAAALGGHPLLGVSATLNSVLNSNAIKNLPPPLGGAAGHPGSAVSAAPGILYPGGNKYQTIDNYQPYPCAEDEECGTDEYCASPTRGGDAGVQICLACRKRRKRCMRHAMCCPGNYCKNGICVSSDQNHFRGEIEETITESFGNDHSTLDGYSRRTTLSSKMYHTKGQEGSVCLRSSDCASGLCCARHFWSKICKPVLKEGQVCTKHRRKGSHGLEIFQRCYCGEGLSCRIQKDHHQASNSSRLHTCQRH

[10] = test system: Inhibin beta A chain (activin A); assay: INHBA (activin A) binders on microarrays, primary screen, biochemical, small-molecule microarray, 635 nm fluorescence scan (AID 1107); conditions: small-molecule microarray binding, higher = more signal;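 note: mouse activin A protein probed at 4.33 µg/mL on printed slides; score merges bound-protein fluorescence near 667 nm with spot signal-to-noise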
[11] = test system: Human papillomavirus type 1a protein E7 (residues 44-93); assay: HPV1a E7 fragment binders on microarrays, primary screen, biochemical, small-molecule microarray, residues 44-93, 635 nm fluorescence (AID 1108); conditions: small-molecule microarray binding, fluorescence 635 nm; higher = more signal;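 note: E7 fragment applied at 1 µg/mL in TBST for 1 h at 4 C; score combines spot fluorescence with its signal to noise ratio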
[12] = modulators of HCV replicon luciferase signal, primary screen, HCV replication inhibitor project, Huh7 cells, luciferase reporter (AID 1109); conditions: 48 h, higher = more signal;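 note: huh7 hepatoma cells harbouring a luciferase neomycin HCV replicon reporter; luciferase luminescence as measure of HCV replicon replication; test concentration not given here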
[13] = biological target: Left-right determination factor 2 (Homo sapiens) (UniProt O00292); assay: LEFTY2 binders on small-molecule microarrays, primary screen, biochemical, small-molecule microarray, 635 nm fluorescence scan (AID 1110); conditions: LEFTY2 binding, higher = more signal
Chain of Left-right determination factor 2 (Homo sapiens) (O00292 whole entry, looked up): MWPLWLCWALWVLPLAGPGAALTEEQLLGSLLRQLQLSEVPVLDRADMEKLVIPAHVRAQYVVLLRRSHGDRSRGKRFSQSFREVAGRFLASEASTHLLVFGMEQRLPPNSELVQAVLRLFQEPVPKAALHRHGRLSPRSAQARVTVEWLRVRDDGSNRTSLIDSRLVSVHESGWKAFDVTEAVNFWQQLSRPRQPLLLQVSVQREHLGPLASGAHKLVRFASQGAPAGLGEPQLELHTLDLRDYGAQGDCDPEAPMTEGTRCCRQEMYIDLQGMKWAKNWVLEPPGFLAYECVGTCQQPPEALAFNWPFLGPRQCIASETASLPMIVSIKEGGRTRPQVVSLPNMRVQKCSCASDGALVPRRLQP

[14] = biological target: Calmodulin-1 (Homo sapiens) (UniProt P0DP23); assay: CALM1 binders on microarrays, EGTA buffer, profiling panel, biochemical, small-molecule microarray, Cy5-labelled CALM1 (AID 1111); conditions: Cy5-CALM1 binding fluorescence, higher = more signal;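 note: labelled calmodulin applied in Tris saline Tween buffer holding calcium plus EGTA and DTT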
[15] = biological target: Calmodulin-1 (Homo sapiens) (UniProt P0DP23); assay: calcium-bound CALM1 binders on microarrays, profiling panel, artefact control for SMM control-protein annotation, biochemical, small-molecule microarray, Cy5-labelled CALM1, plus calcium (AID 1112); conditions: Cy5-CALM1 binding fluorescence, higher = more signal;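 note: score merges spot fluorescence with signal to noise from triplicate slides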
[16] = small-molecule microarray binders of probe aWnt5a, primary screen, biochemical, biotinylated probe, 635/667 nm fluorescence (AID 1113); conditions: higher = more signal;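 note: score merges 667 nm fluorescence intensity with signal-to-noise per printed feature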
[17] = small-molecule microarray binders of probe aShh, primary screen, biochemical, biotinylated probe, 635/667 nm fluorescence (AID 1114); conditions: higher = more signal;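 note: probe is biotin-labelled aShh protein from a stem cell growth factor screen; measures binding of labelled protein to compounds printed on the slide; score merges feature fluorescence at 667 nm with signal-to-noise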
[18] = small-molecule microarray binders of probe aNog, primary screen, biochemical, biotinylated probe, 635/667 nm fluorescence (AID 1115); conditions: higher = more signal;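 note: probe is biotinylated aNog protein used at 0.15 µg/mL for 1 h at 4 C; z-score combines 667 nm fluorescence of each spot with its signal to noise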
[19] = biological target: Torsin-1A-interacting protein 1 (Homo sapiens) (UniProt Q5JTV8); assay: LAP1 binders from COS7 cell lysate, primary screen, small-molecule microarray, 635/667 nm fluorescence (AID 1116); conditions: COS7-hLAP1 lysate binding, 635 nm fluorescence, higher = more signal
Chain of Torsin-1A-interacting protein 1 (Homo sapiens) (Q5JTV8 whole entry, looked up): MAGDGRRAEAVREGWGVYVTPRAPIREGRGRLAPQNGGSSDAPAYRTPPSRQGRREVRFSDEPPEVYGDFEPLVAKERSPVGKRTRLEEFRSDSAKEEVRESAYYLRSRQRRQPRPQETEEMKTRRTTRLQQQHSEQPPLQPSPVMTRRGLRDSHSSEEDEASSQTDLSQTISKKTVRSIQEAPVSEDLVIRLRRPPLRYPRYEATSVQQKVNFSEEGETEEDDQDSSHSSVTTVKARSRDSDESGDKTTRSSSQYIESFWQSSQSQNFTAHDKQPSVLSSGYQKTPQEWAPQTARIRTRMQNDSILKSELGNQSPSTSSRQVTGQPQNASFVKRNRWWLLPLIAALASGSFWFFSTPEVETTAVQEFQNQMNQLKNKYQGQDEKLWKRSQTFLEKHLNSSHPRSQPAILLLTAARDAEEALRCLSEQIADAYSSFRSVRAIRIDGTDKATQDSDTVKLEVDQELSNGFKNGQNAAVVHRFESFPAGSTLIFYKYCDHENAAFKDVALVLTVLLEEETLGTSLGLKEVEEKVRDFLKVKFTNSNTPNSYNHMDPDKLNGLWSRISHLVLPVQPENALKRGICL

[20] = biological target: Alpha-bungarotoxin (Bungarus multicinctus) (UniProt P60615); assay: alpha-bungarotoxin binders on microarray, profiling panel, artefact control for SMM control protein annotation, biochemical, small-molecule microarray, Alexa647 label, 635/667 nm fluorescence (AID 1117); conditions: alpha-BTX-A647 binding fluorescence, higher = more signal
Chain of Alpha-bungarotoxin (Bungarus multicinctus) (P60615 whole entry, looked up): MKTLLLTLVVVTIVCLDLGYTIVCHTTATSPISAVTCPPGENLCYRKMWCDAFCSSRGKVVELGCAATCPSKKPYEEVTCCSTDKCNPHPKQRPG

SMILES | composite z-score [1] | composite z-score [2] | composite z-score [3] | z-score [4] | composite z-score [5] | composite z-score [6] | composite z-score [7] | composite z-score [8] | composite z-score [9] | composite z-score [10] | composite z-score [11] | z-score [12] | composite z-score [13] | composite z-score [14] | composite z-score [15] | composite z-score [16] | composite z-score [17] | composite z-score [18] | composite z-score [19] | composite z-score [20]
N#Cc1ccc(C(O)C2C=CC3C(=O)NC(=O)C3N2Nc2ccccn2)cc1 (stereo not given) | 0.348 | -0.164 | 0.425 | -0.785 (inactive) | 0.0221 | 0.137 | 0.362 | -0.193 | 0.0057 | 0.921 | 0.447 | -0.676 | 0.286 | 0.2 | -0.272 | -0.178 | 0.151 | 0.287 | -0.298 | 0.617
CN(C)C(=O)[C@]1(Cc2ccccc2)N=C(c2ccc(OCCCO)cc2)O[C@@H]1c1ccccc1 | 0.747 | 0.129 | 0.624 | -0.012 (inactive) | 1.13 | 1.29 | -0.515 | 0.289 | -0.698 | 0.231 | 1.49 | -1.88 | -0.0054 | 1.25 | 0.529 | 0.0317 | -0.214 | 1.43 | 1.8 | 0.917
COC(=O)C1(CC(C)C)C=C2C(=C(C(C)C)C(=O)C2C)CN1 (stereo not given) | -0.573 | 0.834 | 0.937 | 1.97 (inactive) | -0.296 | -2 | -0.961 | -0.771 | -0.871 | 1.34 | -0.57 | -0.193 | -0.975 | 0.228 | 1.07 | -0.0403 | 0.171 | 0.595 | 0.187 | -0.77
C=C(CCCC)C(=O)CC[C@H](OC(=O)c1cccnc1)c1ccc(CO)o1 | 1.3 | -0.013 | -0.519 | 0.981 (inactive) | 1.13 | 1.17 | 0.266 | 1.3 | 1.36 | 1.19 | 1.07 | -1.26 | 1.16 | 0.223 | -0.183 | -0.0462 | 0.191 | -0.116 | 0.706 | 0.542
COc1ccccc1CN1C(=O)c2ccccc2[C@](Cc2ccccc2I)(C(=O)NCCCN(C)C)[C@@H]1c1ccc(CO)cc1 | 1.2 | -0.556 | -0.376 | -1.79 (inactive) | -0.0448 | 1.22 | 0.221 | 0.158 | 0.0393 | 0.545 | 1.35 | -3.5 | -0.371 | -0.167 | -0.272 | 0.134 | 0.215 | 1.44 | 0.549 | 0.812
COC(=O)c1c(CC[C@@H](CO)NC(=O)N[C@@H](Cc2ccccc2)Cn2cc(-c3cncn3C)nn2)oc(C(C)=O)c1C(=O)OC | 0.942 | -0.193 | -0.192 | -1.71 (inactive) | 0.481 | 0.352 | -0.913 | 0.367 | -0.376 | -0.721 | 1.47 | -0.594 | -0.338 | 0.162 | -0.329 | -0.124 | -0.0866 | -0.394 | 1.62 | 0.581
CCCCN1CC=CC23O[C@@H]4C=CCOC(=O)[C@@H]4[C@H]2C(=O)N(CCO)[C@@H]3C1=O (stereo not given in full) | 1.58 | 0.125 | 0.537 | 0.499 (inactive) | -1.25 | -0.641 | -1.54 | -1.24 | -1.58 | -0.112 | -0.718 | 0.407 | -2.32 | -0.483 | 0.856 | -0.119 | 0.0893 | 0.643 | -0.401 | -1.48
C=C(CC1([C@@H](NP(=O)(c2ccccc2)c2ccccc2)[C@H]2C[C@@H]2CCN(C(=O)OCC)S(=O)(=O)c2ccc(C)cc2)CC1)c1ccccc1 | 0.827 | 1.31 | 1.23 | -2.39 (inactive) | 0.429 | 0.288 | 0.0577 | 0.748 | -0.636 | 1.17 | 1.39 | -2.09 | -0.763 | 1.88 | 1.07 | 0.0267 | 0.935 | 1.06 | 0.379 | 0.749
